Test results from PubChem BioAssay (NCI).
Where “and” joins values, the source holds several entries; their conditions need not be identical. Equal values may be shown once. The panel holds about 83,000 compounds, 20% with a hit somewhere; the sample as a whole holds those more often.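 Percent growth is the endpoint: 0 to 100 indicates growth inhibition (40 means 60% inhibition), 0 means no net growth, and negative values indicate cell death.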

What was measured:
Experiment in all cases: NCI-60 one-dose screen, 48 h (100 = growth as untreated, 0 = no growth, -100 = all killed)
Details in all cases: 10 µM unless noted; active = growth percent below 10; inactive = the rest
T-47D breast = test system: T-47D breast
BT-549 breast = test system: BT-549 breast
MDA-MB-435 melanoma = test system: MDA-MB-435 melanoma
SW-620 colon = test system: SW-620 colon
MCF7 breast = test system: MCF7 breast
HCT-116 colon = test system: HCT-116 colon
KM12 colon = test system: KM12 colon
HCC-2998 colon = test system: HCC-2998 colon

Measured: growth

C/C(CC(C)C)=N/NC(N)=S
inactive: T-47D breast 39% | BT-549 breast 107% | MDA-MB-435 melanoma 104% | SW-620 colon 85.4% | MCF7 breast 21.3% | HCT-116 colon 11.8% | KM12 colon 101%

O=C(O)c1cccc(Br)c1
inactive: T-47D breast 92.3% and 83.4% | BT-549 breast 104% | MDA-MB-435 melanoma 114% and 107% | SW-620 colon 112% and 104% | MCF7 breast 98.7% and 98.2% | HCT-116 colon 99.7% and 97.6% | KM12 colon 101% and 106%

CN(C)C(=N)N=C(N)N
inactive: T-47D breast 90.5% and 102% | BT-549 breast 80.2% and 156% | MDA-MB-435 melanoma 109% and 124% | SW-620 colon 108% and 105% | MCF7 breast 96.7% and 146% | HCT-116 colon 108% and 98.3% | HCC-2998 colon 115% | KM12 colon 100% and 108%

Nc1nc(-c2ccccn2)cc(-c2cc(-c3ccccn3)nc(N)n2)n1
inactive: T-47D breast 109% | BT-549 breast 117% | MDA-MB-435 melanoma 119% | SW-620 colon 133% | MCF7 breast 92.2% | HCT-116 colon 111% | HCC-2998 colon 104% | KM12 colon 107%

CC1(C)CC(=O)NC1=O
inactive: T-47D breast 91.5% | BT-549 breast 104% | MDA-MB-435 melanoma 94.9% | SW-620 colon 107% | MCF7 breast 93.6% | HCT-116 colon 96.5% | KM12 colon 102%

COCCNC(C)=O
inactive: T-47D breast 89.5% | BT-549 breast 106% | MDA-MB-435 melanoma 105% | SW-620 colon 105% | MCF7 breast 94.1% | HCT-116 colon 105% | HCC-2998 colon 118% | KM12 colon 103%

CC1OS(=O)OC1C (stereo unspecified)
inactive: T-47D breast 93% | BT-549 breast 105% and 104% | MDA-MB-435 melanoma 99.3% and 101% | SW-620 colon 105% and 98.3% | MCF7 breast 91.2% and 93.9% | HCT-116 colon 105% and 102% | KM12 colon 107% and 97.5%

O=C(Nc1ccccc1)OCC(CN1CCCCC1)OC(=O)Nc1ccccc1 (stereo unspecified)
inactive: T-47D breast 71.5% and 97% | BT-549 breast 69.7% and 102% | MDA-MB-435 melanoma 90.3% and 97.4% | SW-620 colon 104% and 96.9% | MCF7 breast 72.9% and 96% | HCT-116 colon 69.1% and 93.6% | KM12 colon 93% and 101%

C/C=C(/C(=O)NC(N)=O)C(C)C
inactive: T-47D breast 99.1% | BT-549 breast 106% | MDA-MB-435 melanoma 107% | SW-620 colon 94.5% | MCF7 breast 94% | HCT-116 colon 99.5% | KM12 colon 90.8%

CCOC(=O)CN1CCC(C(=O)OCC)CC1
inactive: T-47D breast 102% | BT-549 breast 105% | MDA-MB-435 melanoma 114% | SW-620 colon 108% | MCF7 breast 103% | HCT-116 colon 98.1% | KM12 colon 109%

COc1ccc(S(=O)(=O)c2ccc(F)cc2)cc1
inactive: T-47D breast 99% | BT-549 breast 99% | MDA-MB-435 melanoma 122% | SW-620 colon 103% | MCF7 breast 101% | HCT-116 colon 102% | HCC-2998 colon 111% | KM12 colon 106%

OC1CCCN(Cc2ccccc2)C1 (stereo unspecified)
inactive: T-47D breast 94.9% | BT-549 breast 112% | MDA-MB-435 melanoma 107% | SW-620 colon 107% | MCF7 breast 102% | HCT-116 colon 103% | HCC-2998 colon 116% | KM12 colon 107%

COc1cc(Cl)ccc1C
inactive: T-47D breast 94.9% | BT-549 breast 102% | MDA-MB-435 melanoma 102% | SW-620 colon 52.8% | MCF7 breast 56.8% | HCT-116 colon 59% | HCC-2998 colon 105% | KM12 colon 92.8%

CC(=O)C[n+]1ccccc1Sc1ccc(Cl)cc1
inactive: T-47D breast 84.8% | BT-549 breast 30% | MDA-MB-435 melanoma 78% | SW-620 colon 91.6% | MCF7 breast 65% | HCT-116 colon 81.5% | HCC-2998 colon 128% | KM12 colon 79.2%

COc1ccc2oc3cc(NCCN(C)C)ccc3c(=O)c2c1
inactive: T-47D breast 80.6% and 63.4% | BT-549 breast 97.2% and 93.9% | MDA-MB-435 melanoma 85.8% and 70.8% | SW-620 colon 78% and 55.4% | MCF7 breast 84.4% and 67.8% | HCT-116 colon 93.9% and 54.1% | KM12 colon 90.1% and 79.8%

NNc1ncnc2cccc(Cl)c12
inactive: T-47D breast 90.6% | BT-549 breast 112% | MDA-MB-435 melanoma 115% | SW-620 colon 104% | MCF7 breast 96.6% | HCT-116 colon 98.1% | KM12 colon 106%

CC1CC(O)CC(C)(C)C1.CC1CC(O)CC(C)(C)C1.CC1CC(O)CC(C)(C)C1.CC1CC(O)CC(C)(C)C1.[Ti] (stereo unspecified)
inactive: T-47D breast 92.7% | BT-549 breast 111% | MDA-MB-435 melanoma 99.6% | SW-620 colon 99.8% | MCF7 breast 99.8% | HCT-116 colon 99.5% | HCC-2998 colon 110% | KM12 colon 103%

O=C1C=CC(=O)N1Cc1ccco1
inactive: T-47D breast 91.7% | BT-549 breast 100% | MDA-MB-435 melanoma 95.8% | SW-620 colon 58.4% | MCF7 breast 62% | HCT-116 colon 52.5% | HCC-2998 colon 101% | KM12 colon 103%

C/C(=C\c1ccccc1)C(O)C(=O)c1nc2ccc([N+](=O)[O-])cc2[nH]c1=O (stereo unspecified)
inactive: T-47D breast 77.5% | BT-549 breast 78.9% | MDA-MB-435 melanoma 99.5% | SW-620 colon 104% | MCF7 breast 79.3% | HCT-116 colon 91.4% | HCC-2998 colon 106% | KM12 colon 90.3%

CCCC(=O)Oc1ccc(CC)cc1
inactive: T-47D breast 90.9% | BT-549 breast 107% | MDA-MB-435 melanoma 107% | SW-620 colon 111% | MCF7 breast 92.4% | HCT-116 colon 101% | HCC-2998 colon 102% | KM12 colon 102%

CCC/C(=N/NC(N)=O)c1ccco1
inactive: T-47D breast 72.6% | BT-549 breast 97.4% | MDA-MB-435 melanoma 106% | SW-620 colon 102% | MCF7 breast 92.1% | HCT-116 colon 99.7% | HCC-2998 colon 104% | KM12 colon 103%

Cc1cc(=NO)cc(C)n1O
inactive: T-47D breast 94.4% | BT-549 breast 82.8% | MDA-MB-435 melanoma 106% | SW-620 colon 100% | MCF7 breast 87.6% | HCT-116 colon 97.3% | KM12 colon 110%

O=COCCCc1ccccc1
inactive: T-47D breast 92.7% | BT-549 breast 104% | MDA-MB-435 melanoma 110% | SW-620 colon 103% | MCF7 breast 105% | HCT-116 colon 96.1% | HCC-2998 colon 121% | KM12 colon 109%

OCCS
inactive: T-47D breast 92.8% | BT-549 breast 134% | MDA-MB-435 melanoma 105% | SW-620 colon 109% | MCF7 breast 94.1% | HCT-116 colon 103% | HCC-2998 colon 93.9% | KM12 colon 103%

CCC(C)(O)CCC(C)(O)CC (stereo unspecified)
inactive: T-47D breast 96% | BT-549 breast 107% | MDA-MB-435 melanoma 111% | SW-620 colon 112% | MCF7 breast 92.4% | HCT-116 colon 101% | KM12 colon 103%

CCc1ccccc1-n1[nH]c(C)c(C=N)c1=O
inactive: T-47D breast 126% | BT-549 breast 108% | MDA-MB-435 melanoma 104% | SW-620 colon 106% | MCF7 breast 94.1% | HCT-116 colon 120% | HCC-2998 colon 118% | KM12 colon 102%

COc1ccc(CCN=Cc2ccc(Cl)cc2)cc1OC
inactive: T-47D breast 97% | BT-549 breast 107% | MDA-MB-435 melanoma 113% | SW-620 colon 102% | MCF7 breast 96.1% | HCT-116 colon 104% | HCC-2998 colon 105% | KM12 colon 102%

COc1ccc2nccc(Cl)c2c1
inactive: T-47D breast 122% | BT-549 breast 98.4% | MDA-MB-435 melanoma 108% | SW-620 colon 101% | MCF7 breast 98.5% | HCT-116 colon 103% | HCC-2998 colon 115% | KM12 colon 92.8%

COc1ccc(CCO)cc1
inactive: T-47D breast 101% | BT-549 breast 105% | MDA-MB-435 melanoma 109% | SW-620 colon 104% | MCF7 breast 102% | HCT-116 colon 94.6% | HCC-2998 colon 107% | KM12 colon 102%

Cc1c(Cl)cc(Cl)c(N)c1Cl
inactive: T-47D breast 104% | BT-549 breast 112% | MDA-MB-435 melanoma 104% | SW-620 colon 101% | MCF7 breast 98.6% | HCT-116 colon 103% | KM12 colon 114%

COc1ccc([N+](=O)[O-])cc1OC
inactive: T-47D breast 103% and 102% | BT-549 breast 110% | MDA-MB-435 melanoma 109% and 107% | SW-620 colon 91.8% and 110% | MCF7 breast 87.5% and 96.7% | HCT-116 colon 96.5% and 102% | HCC-2998 colon 105% | KM12 colon 109% and 120%
